# Results reported in PubChem BioAssay (NCATS).
# Several values for one entry are separate records, joined by “and”; a condition that tells them apart may be missing. Equal values may be shown once. Inconclusive results are not listed. Where a call stands in place of a potency, no number is given. Unmarked numbers belong to inactive results. Activity calls are given as the source filed them. Unless noted, calls follow the shape of the full dose curve.
# How the values were obtained:
# [1] = Primary qHTS for Huh7 cytotoxicity: counterscreen for inhibitors of MERS-S pseudotyped particle cell entry (AID 1479147); also: potency is read from the fitted curve at half-maximal effect
# [2] = Primary qHTS for inhibitors of MERS-S pseudo-typed particle cell entry (AID 1479149); also: nearly all actives have a fitted effect of over 60% in size; also: potency is read from the fitted curve at half-maximal effect; as to activity change, negative = inhibition: series mostly up to about 57 µM
# [3] = Primary qHTS for Vero E6 cytotoxicity: counterscreen for inhibitors of SARS-S pseudo-typed particle cell entry (AID 1479150)
# [4] = Cytotoxicity counterscreen for inhibitors of SARS-CoV-2 cell entry (AID 1645845); also: nearly all actives have a fitted effect of over 50% in size; as to activity change, negative = cytotoxicity: series mostly up to about 57 µM
# Outline: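 48 h compound treatment (after 1 h preincubation), HEK293-ACE2 cells, 37 C/5% CO2; ATP luminescence endpoint; normalized to cell wells and media blanks.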
# [5] = Confirmatory qHTS for VERO E6 Cytotoxicity Assay: Counterscreen for SARS-CoV-2 CPE Assay (AID 1508605); also: series mostly up to about 20 µM; nearly all actives have a fitted effect of over 60% in size
# [6] = Confirmatory qHTS for activators (rescue) of SARS-CoV-2 Cytopathic Effect (CPE) (AID 1508606); also: potency is read from the fitted curve at half-maximal effect; nearly all actives have a fitted effect of over 70% in size
# [7] = Primary qHTS for inhibitors of La Crosse Virus (LACV) - induced cell death in SH-SY5Y cells (AID 1508616; active = well fitted curve in the direction sought with a large enough effect; an effect the other way counts as inactive or inconclusive;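 also: top concentration of the series differs between compounds; higher means more rescue of cells from virus-induced death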)
# Outline: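 Readout was luminescence from ATPLite 1step added after a 6-day LACV infection (0.01 MOI) of SH-SY5Y cells that had received pin-transferred compound 24 hr after seeding.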
# [8] = target: Calcium and integrin-binding protein 1 (Homo sapiens) (UniProt Q99828); assay: Validation qHTS for Identification of Calcium Integrin Binding protein 1 (CIB1) Competitor (AID 1508618; active = well fitted curve in the direction sought with a large enough effect; an effect the other way counts as inactive or inconclusive)
# Sequence of Calcium and integrin-binding protein 1 (Homo sapiens) (Q99828 whole entry, looked up): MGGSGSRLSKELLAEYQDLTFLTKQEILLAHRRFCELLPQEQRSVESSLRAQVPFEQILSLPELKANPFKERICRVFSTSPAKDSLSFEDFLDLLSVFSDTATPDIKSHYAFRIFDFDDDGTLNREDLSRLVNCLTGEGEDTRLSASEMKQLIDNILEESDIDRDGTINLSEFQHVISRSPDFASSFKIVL
# Outline: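 Displacement of FITC-alphaIIb peptide (100 nM) from CIB1-GST (1 uM) is monitored by polarization in quantitative HTS format; buffer carries 5 mM CaCl2 and 125 mM NaCl at pH 7.4, incubations are at room temperature.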
# [9] = target: Calcium and integrin-binding protein 1 (Homo sapiens) (UniProt Q99828); assay: Primary qHTS for Identification of Calcium Integrin Binding Protein 1 (CIB1) Competitor (AID 1508620; active = well fitted curve in the direction sought with a large enough effect; an effect the other way counts as inactive or inconclusive;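 also: GST tagged CIB1 binding a fluorescein labelled alphaIIb integrin peptide tracer; top concentration of the series differs between compounds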)
# Outline: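 CIB1-GST (1 uM final) and compound incubated 15 min at room temperature before adding FITC-alphaIIb peptide tracer (100 nM final). Competition for binding read by fluorescence polarization (ex 480, em 540) after another 15 min at room temperature.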
# [10] = Primary qHTS for small molecule stabilizers of the endoplasmic reticulum resident proteome: Secreted ER Calcium Modulated Protein (SERCaMP) assay (AID 1508630; active = well fitted curve in the direction sought with a large enough effect; an effect the other way counts as inactive or inconclusive)
# Outline: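 GLuc-SERCaMP-expressing SH-SY5Y cells, pretreated 16 h with compound, are challenged with thapsigargin to empty ER calcium stores; after 4 h, coelenterazine is added directly to the medium and luminescence is imaged.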
# [11] = Confirmatory qHTS to identify inhibitors of SARS-CoV-2 cell entry (AID 1645844); also: potency is read from the fitted curve at half-maximal effect; nearly all actives have a fitted effect of over 45% in size
# Outline: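 Luminescence from a luciferase reporter, read 48 hr after pseudotyped-particle addition, gives entry signal, normalised to spike-bearing PP wells and bald PP lacking fusion protein wells. Cells are Expi293F stably expressing human ACE2, compound-pretreated 1 hr.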
structure (smiles),measurement,setting,value
CCN(CCO)CCCC(C)Nc1ccnc2cc(Cl)ccc12 (stereo not given),outcome,[1],inactive [at 5.34 µM]
same,"activity change, negative = inhibition",[2],3.49% [at 5.34 µM]
same,outcome,[3],inactive [at 5.34 µM]
same,"activity change, negative = cytotoxicity",[4],-4.65% [at 5.25 µM] and -23.5% [at 5.25 µM]
COc1ccccc1OCCNCC(O)COc1cccc2[nH]c3ccccc3c12 (stereo not given),Potency,[1],inactive
same,Potency,[3],inactive
same,Potency,[5],inactive
same,Potency,[6],10 µM (active)
same,Potency,[4],inactive
CNCCCN1c2ccccc2CCc2ccccc21,Potency,[1],inactive
same,Potency,[3],inactive
same,Potency,[5],inactive
same,Potency,[4],inactive
C[C@H]1c2cccc(O)c2C(O)=C2C(=O)[C@]3(O)C(O)=C(C(N)=O)C(=O)[C@@H](N(C)C)[C@@H]3[C@@H](O)[C@@H]21,Potency,[1],inactive
same,Potency,[3],inactive
same,Potency,[4],inactive
COC1=CC(=O)C[C@@H](C)[C@]12Oc1c(Cl)c(OC)cc(OC)c1C2=O,Potency,[2],inactive
same,Potency,[3],inactive
same,Potency,[4],inactive
CCCNCC(O)COc1ccccc1C(=O)CCc1ccccc1 (stereo not given),Potency,[3],inactive
same,Potency,[5],inactive
same,Potency,[4],inactive
OCCN(CCO)c1nc(N2CCCCC2)c2nc(N(CCO)CCO)nc(N3CCCCC3)c2n1,Potency,[1],inactive
same,Potency,[3],inactive
same,Potency,[4],inactive
Fc1ccc([C@@H]2CCNC[C@H]2COc2ccc3c(c2)OCO3)cc1,Potency,[1],inactive
same,Potency,[3],inactive
same,Potency,[4],inactive
OCCOCCN1CCN(C(c2ccccc2)c2ccc(Cl)cc2)CC1 (stereo not given),Potency,[1],inactive
same,Potency,[3],inactive
same,Potency,[4],inactive
CCN(CC)CCOC(=O)C1(C2CCCCC2)CCCCC1,Potency,[1],inactive
same,Potency,[3],inactive
same,Potency,[4],inactive
O=c1[nH]c2ccccc2n1CCCN1CCC(n2c(=O)[nH]c3cc(Cl)ccc32)CC1,Potency,[3],inactive
same,Potency,[7],inactive
same,Potency,[8],inactive
same,Potency,[9],inactive
same,outcome,[10],inactive
same,Potency,[4],inactive
CNCCC(Oc1ccc(C(F)(F)F)cc1)c1ccccc1 (stereo not given),Potency,[3],inactive
same,Potency,[5],inactive
same,Potency,[11],6.81 µM (active)
same,Potency,[4],inactive
COc1cc(Nc2c(C#N)cnc3cc(OCCCN4CCN(C)CC4)c(OC)cc23)c(Cl)cc1Cl,Potency,[1],28.2 µM (active)
same,Potency,[11],19.2 µM (active)
CNCC[C@H](Oc1cccc2ccccc12)c1cccs1,Potency,[2],25.1 µM (active)
same,Potency,[3],inactive
same,Potency,[5],inactive
same,Potency,[6],10 µM (active)
